Test results from ChEMBL document CHEMBL1201862, “PubChem BioAssay data set” (2004).
These assays gave more results; the selection is not random.

These compounds were tested against Acyl-homoserine lactone acylase PvdQ (Pseudomonas aeruginosa (strain LESB58)) (UniProt Q9I194) (assay: P. aeruginosa growth delay under iron chelation, dose response, absorbance, plate reader, cherry-picks (AID 602389)).
Format: functional

AbsAC35, active:
COc1ccc(C2=C(C=O)Cc3ccccc3O2)cc1 210 µM
N#CN(Cc1ccccc1)Cc1ccccc1 477 µM
C#CCSc1ncc(-c2ccccc2)cn1 214 µM
N#Cc1cc(-c2ccccc2)cnc1Cl 74.1 µM
C=CCOC(=O)c1ccc(-n2cnc(C)n2)nc1 89.1 µM
